LEDGF integ inh = blocks HIV-1 LEDGF/p75-dependent DNA integration. TR-FRET IN-LEDGF/p75 DNA integration, Eu/Cy5. inhibition, % at 3.7 µM. hit rate 0.64% among 370,000. AID 743269;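 active = inhibition above the screen-wide mean plus 3 SD, cut at about 13% in these data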;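 also: signal is the Cy5 over europium emission ratio at 671 and 618 nm; 0% = plate median of compound wells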
UHRF1 binding = UHRF1 methyl-DNA binding inhibition | hit rate 0.75% among 370,000 | UHRF1 binding to methylated oligo, TR-FRET | inhibition, % at 4.4 µM | Q96T88;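 also: UHRF1 SRA domain binding a hemimethylated CpG hairpin DNA probe; 0% = median of test compound wells and 100% = reference inhibitor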
MBD2 DNA inh = blocks human MBD2 binding to methylated DNA | Q9UBB5 | TR-FRET, MBD2 binding to methylated oligonucleotide | inhibition, % at 4.4 µM | hit rate 0.31% among 370,000 | AID 686964; in the data active = inhibition above about 13%
PRMT1 inh = blocks human protein arginine methyltransferase 1. Q99873. recombinant PRMT1, activity-based probe fluorescence polarization. inhibition, % at 2.79 µM. hit rate 1.3% among 370,000;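 active = inhibition above about 21% made by adding two undisclosed values, limit read from the data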
UHRF1 ctr MBD2 = UHRF1 methyl-oligo binding inhibition as MBD2 counter-screen | AID 720530 | UHRF1 binding to methylated oligonucleotide, TR-FRET | hit rate 25% among 1,000 | shares compounds with MBD2 DNA inh | inhibition, % at 4.4 µM;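 also: UHRF1 SRA domain binding a labeled hemimethylated CpG hairpin DNA; 0% = vehicle only and 100% = reference inhibitor with vehicle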
MBD2 confirm = confirmation of human MBD2-DBD methylated oligonucleotide binding inhibitors. shares compounds with MBD2 DNA inh. TR-FRET MBD2-DBD binding to methylated oligonucleotide. inhibition, % at 4.4 µM. hit rate 26% among 1,000. AID 720531; in the data active = inhibition above about 14%
* = called active by the depositor. This is a sample that favours compounds with a hit; in the whole collection about 2.5% have one here. Rule as the data show it, unless noted: active = inhibition above about 21%; inactive = the rest.

What do the screens show for `COCCn1c(-c2ccccc2)nc2oc3cc(OC)ccc3c(=O)c2c1=O`?
LEDGF integ inh: -2; UHRF1 binding: 1; MBD2 DNA inh: 2; PRMT1 inh: -1

How did CCOc1ccc(C2SCC(=O)N2c2c(C)n(C)n(-c3ccccc3)c2=O)cc1 (configuration not stated) do in these assays?
LEDGF integ inh: -5; UHRF1 binding: 6; MBD2 DNA inh: 16*; PRMT1 inh: 1; UHRF1 ctr MBD2: 10; MBD2 confirm: 3

Results for Cc1cc(CNCc2c(C(=O)N3CCCCCCC3)nc3ccc(Cl)cn23)nn1C ?
LEDGF integ inh: 1; UHRF1 binding: 2; MBD2 DNA inh: -1; PRMT1 inh: -2

What do the screens show for `CCn1nc(C(=O)NNC(=O)c2ccccc2)c2ccccc2c1=O`?
LEDGF integ inh: 12; UHRF1 binding: -1; MBD2 DNA inh: 24*; PRMT1 inh: -4; UHRF1 ctr MBD2: 6; MBD2 confirm: 4

How did Cc1cc(NCCCCCCCNc2cc(C)nc3cc([N+](=O)[O-])ccc23)c2ccc([N+](=O)[O-])cc2n1 do in these assays?
LEDGF integ inh: 0; UHRF1 binding: 30*; MBD2 DNA inh: 21*; PRMT1 inh: -3; UHRF1 ctr MBD2: 38*; MBD2 confirm: 49*

What do the screens show for `COc1ccc2c(=O)c3c(=O)n(-c4ccccc4)c(-c4ccc(C)cc4)nc3oc2c1`?
LEDGF integ inh: -1; UHRF1 binding: 11; MBD2 DNA inh: 19*; PRMT1 inh: 4; UHRF1 ctr MBD2: 18; MBD2 confirm: 68*

What do the screens show for `COc1ccc(/C=C2/SC(=S)N(n3c(C)ccc3C)C2=O)cc1`?
LEDGF integ inh: 6; UHRF1 binding: 22*; MBD2 DNA inh: 13*; PRMT1 inh: 10; UHRF1 ctr MBD2: 12; MBD2 confirm: 3

What do the screens show for `C=CCN1C(=O)C(=O)N(Cc2nc3ccccc3s2)C1=O`?
LEDGF integ inh: 0; UHRF1 binding: 1; MBD2 DNA inh: 1; PRMT1 inh: 0

Results for C=C(C)C(=O)Nc1cccc(C2=NOC3(C2)C[C@H](C(N)=O)N(C(=O)c2ccccc2C(=O)c2ccccc2)C3)c1 (some centres not stated) ?
LEDGF integ inh: 12; UHRF1 binding: 80*; MBD2 DNA inh: 31*; PRMT1 inh: -3; UHRF1 ctr MBD2: 67*; MBD2 confirm: 42*

How did COc1ccccc1CCNC(=O)C(=O)NCC1OCCN1S(=O)(=O)c1cc(F)ccc1F (configuration not stated) do in these assays?
LEDGF integ inh: -1; UHRF1 binding: 0; MBD2 DNA inh: 1; PRMT1 inh: 12

What do the screens show for `O=[N+]([O-])c1ccc(N=Nc2c(Cl)cc(O)cc2Cl)cc1`?
LEDGF integ inh: 1; UHRF1 binding: -5; MBD2 DNA inh: -2; PRMT1 inh: 1

Results for COc1ccc(NC(=O)COC(=O)CCc2ccc(S(=O)(=O)N3CCOCC3)cc2)cc1OC ?
LEDGF integ inh: 3; UHRF1 binding: 0; MBD2 DNA inh: 2; PRMT1 inh: 0

How did CNS(=O)(=O)c1cn(CC(=O)NCc2cccc(OC)c2)cc1S(=O)(=O)NC do in these assays?
LEDGF integ inh: -1; UHRF1 binding: -2; MBD2 DNA inh: 2; PRMT1 inh: 12

How did O=S1(=O)CCN(C2CCCCCCC2)CC1 do in these assays?
LEDGF integ inh: 0; UHRF1 binding: 1; MBD2 DNA inh: 2; PRMT1 inh: -3

What do the screens show for `O=C1CCCC(O)=C1N=Nc1ccc2c(c1)OCO2`?
LEDGF integ inh: 0; UHRF1 binding: -25; MBD2 DNA inh: -26; PRMT1 inh: 0

How did Cc1ccc(C)c(NC(=O)C(c2ccccc2)N2CCOCC2)c1 (configuration not stated) do in these assays?
LEDGF integ inh: -3; UHRF1 binding: 5; MBD2 DNA inh: -3; PRMT1 inh: 4

Results for CCN(c1ccccc1)S(=O)(=O)c1cccc(C(=O)NCC2(N(C)C)CCCCC2)c1 ?
LEDGF integ inh: -1; UHRF1 binding: 11; MBD2 DNA inh: 23*; PRMT1 inh: -3; UHRF1 ctr MBD2: 3; MBD2 confirm: 9

How did CSc1cccc(NC(=S)N(CCCN2CCCC(C)C2)Cc2cccs2)c1 (configuration not stated) do in these assays?
LEDGF integ inh: -5; UHRF1 binding: -1; MBD2 DNA inh: -3; PRMT1 inh: 0

What do the screens show for `COc1cccc(CC2(CO)CCCN(CC3=Cc4cc(Cl)ccc4OC3)C2)c1` (configuration not stated)?
LEDGF integ inh: 5; UHRF1 binding: -5; MBD2 DNA inh: 0; PRMT1 inh: -3

How did COc1ccc(C(CC(=O)N2CCOCC2)C(C)C)cc1 (configuration not stated) do in these assays?
LEDGF integ inh: 7; UHRF1 binding: 23*; MBD2 DNA inh: 15*; PRMT1 inh: 1; UHRF1 ctr MBD2: 7; MBD2 confirm: 3

How did Cc1ccccc1-c1nn[nH]n1 do in these assays?
LEDGF integ inh: -2; UHRF1 binding: 2; MBD2 DNA inh: 5; PRMT1 inh: 0

How did Cc1ccc(C)c(S(=O)(=O)N2CCCOC2CNC(=O)C(=O)NCCc2ccco2)c1 (configuration not stated) do in these assays?
LEDGF integ inh: -2; UHRF1 binding: 0; MBD2 DNA inh: 15*; PRMT1 inh: -2; UHRF1 ctr MBD2: 2; MBD2 confirm: 4

What do the screens show for `CSc1ccc(OC2(C)CCN(Cc3cc4ccccc4o3)C2)cc1` (configuration not stated)?
LEDGF integ inh: 1; UHRF1 binding: 0; MBD2 DNA inh: 3; PRMT1 inh: 0

How did Nc1cccnc1Sc1ccc(Cl)cc1 do in these assays?
LEDGF integ inh: -2; UHRF1 binding: 0; MBD2 DNA inh: -3; PRMT1 inh: -2

How did Cc1ccc(CNC(=O)C2CCCC2)cc1 do in these assays?
LEDGF integ inh: -3; UHRF1 binding: 2; MBD2 DNA inh: 3; PRMT1 inh: 3

Results for O=C(O)C1CCCCC1C(=O)Nc1cccc(Br)c1 (configuration not stated) ?
LEDGF integ inh: 5; UHRF1 binding: 67*; MBD2 DNA inh: 40*; PRMT1 inh: -1; UHRF1 ctr MBD2: 63*; MBD2 confirm: 41*

Results for CCc1nnc(NC(=O)CSc2nnc(CNC(=O)c3ccccc3)o2)s1 ?
LEDGF integ inh: -1; UHRF1 binding: 1; MBD2 DNA inh: 22*; PRMT1 inh: 4; UHRF1 ctr MBD2: 9; MBD2 confirm: 4

How did COC(=O)c1cc(-c2cccc([N+](=O)[O-])c2)c2c(=O)[nH]c(=O)n(C)c2n1 do in these assays?
LEDGF integ inh: 2; UHRF1 binding: 23*; MBD2 DNA inh: 14*; PRMT1 inh: -2; UHRF1 ctr MBD2: 8; MBD2 confirm: 3
